Assay outcomes (PubChem BioAssay)
aSyn 5UTR act – Activators via SNCA 5'UTR binding, MLPCN | alpha-synuclein 5'UTR reporter, activators screen | activity score, % (tested at 7.5 µM), hits read low | AID 1814, 2009 | actives 7.1% (n = 300,000); in the data active means activity score below about -60%
Hits are given with their value; n = inactive. Only a sample is shown.

SMILES	aSyn 5UTR act
Cc1cc2cc(CN(Cc3ccco3)S(=O)(=O)c3c(C)ccc4nsnc34)c(=O)[nH]c2cc1C	n
Cc1ccc(-n2ncc(Cl)c2C(=O)NC2CC2)cc1	-153
C=CCn1c(O)c(N=NC(=S)Nc2ccccc2C)c2cc(S(=O)(=O)N3CCOCC3)ccc21	n
Cc1nn(-c2ccccc2)c(C)c1C(=O)OCC(=O)N(C)C1CCS(=O)(=O)C1 (stereo not drawn)	-90
COc1ccc(CCNC(=O)c2cccn2C)cc1	-89
Cc1ccc2nc(-c3ccc(NS(=O)(=O)c4ccccc4)cc3)sc2c1	-85
CC(=O)Nc1cccc(-c2nc3ccc(NC(C)=O)cc3s2)c1	-133
Cc1cc(=O)[nH]c(N/N=C/c2ccc(Br)s2)n1	-119
Cc1c(-c2nc(N)nc(Nc3ccc(F)cc3)n2)oc2ccccc12	-95
Cc1ccccc1-n1c(C)nnc1SCc1nc2ccccc2s1	-250.0
COC(=O)c1ccc(/C=N\N2CCN(c3ccccc3)CC2)cc1	-126.6
CCOC(=O)c1c(Cc2ccccc2)c[nH]c1C	-74.8
COc1ccccc1/C=C/C=N/n1c(-c2ccccn2)n[nH]c1=S	-100
CCOC(=O)c1c(NC2=NS(=O)(=O)c3ccccc32)sc2c1CCCCC2	-63.2
COc1ccc(C(=O)COc2ccc(F)cc2)c(O)c1	-119
CSc1cccc(NC(=O)c2cnccn2)c1	-69
O=C(NCCc1ccccc1)c1ccc2c(c1)OCCO2	n
CCOc1ccc(OCc2ccc(C(=O)N3CCCC(C)C3)cc2)cc1 (stereo not drawn)	-63.0
O=C(Nc1ccc(F)cc1F)c1ccc2nc(N3CCOCC3)sc2c1	-62.5
CCN(CC)S(=O)(=O)c1ccc(Nc2nc3ccccc3n3nnnc23)cc1	-87
O=C(CSc1nc2ccccc2s1)Nc1ccc2c(c1)oc1ccccc12	-80
O=C(Cc1c[nH]c2ccccc12)NCc1cccs1	-63
CCC1CCCCN1C(=O)CCCc1ccccc1 (stereo not drawn)	-105.4
O=C(CSc1n[nH]c(-c2ccccn2)n1)Nc1ccccc1	n
COc1ccc(CCNC(=O)c2ccc(Cl)cc2Cl)cc1OC	-99.3
SMILES	aSyn 5UTR act
c1ccc(COc2ccc(Nc3ncnc4nc[nH]c34)cc2)cc1	-85
COc1ccc(/C=C/c2nnc(NC(C)=O)s2)cc1	-117
O=C(CN1CCN(CCN2C(=O)c3cccc4cccc(c34)C2=O)CC1)c1ccc(F)cc1	-65
CCOc1ccc(OCc2ccc(C(=O)O)o2)cc1	-87
CN(c1ccc(OCC(=O)Nc2nc(-c3ccccc3)cs2)cc1)S(=O)(=O)c1ccc(F)cc1	-88
Cc1c(C(=O)OC(C)C)sc(N)c1C(=O)OC(C)C	-120
CCOC(=O)C1=C(N)n2c(s/c(=C\c3cccnc3)c2=O)=C(C(=O)OC)C1c1cccnc1 (stereo not drawn)	-65.9
CC(C)CC(=O)Nc1ccc2oc(-c3ccncc3)nc2c1	-74.2
O=C(N/N=C\c1c(O)ccc2ccccc12)c1ccc(O)cc1	n
Cc1ccc2c(c1)N=C(c1ccccc1)CC(C(Cl)Cl)=N2	-74.2
CC(C)(C)C1CCc2onc(C(=O)Nc3cccc(O)c3)c2C1 (stereo not drawn)	-92
Fc1ccc(OCc2nc3ccccc3s2)cc1	-178
C/C=C/COC(=O)c1[nH]c2c(c1C)C(=O)CC(c1ccco1)C2 (stereo not drawn)	n
CCN1CCCC(OC(=O)c2cc(-c3ccc(C)cc3)nc3ccccc23)C1 (stereo not drawn)	-94
COc1ccc(-c2cc(C(=O)Nc3ccc(C)cc3)no2)cc1	-71
O=C(Nc1cccc2ccccc12)c1ccccc1	-141.6
N#Cc1c(N2CCSCC2)nsc1-c1ccccc1Cl	-63
CC(=O)Oc1ccc(-c2nc(-c3cccnc3)no2)cc1	-92.7
CCC(=O)Nc1ccc2nc(C3CC3)n(Cc3ccc(C(C)(C)C)cc3)c(=O)c2c1	-149.6
COc1ccc(C2=NN(S(C)(=O)=O)C(c3cccs3)C2)cc1 (stereo not drawn)	-94.8
CCN(CC)c1ccc(/C=N/NC(=S)NC)c(O)c1	-94
CC(=O)c1ccc2oc3ccccc3c(=O)c2c1	-81.0
CCN(CC)c1ccc(N=Cc2ccc([N+](=O)[O-])o2)cc1	-80
CCN(CC)C(=O)CSc1nc2ccc(NC(=O)CSc3nccn3C)cc2s1	-65.5
COc1ccccc1-c1ccc(SCc2ccccc2F)nn1	-74
SMILES	aSyn 5UTR act
O=[N+]([O-])c1ccccc1S(=O)(=O)Oc1ccc(C(=S)N2CCOCC2)cc1	-62
Cn1c(=O)c2c(nc(NCC3CCCC(CN)C3)n2Cc2ccc(Cl)cc2Cl)n(C)c1=O (stereo not drawn)	-83.7
Cc1cc(NC(=O)c2ccco2)ncc1NC(=O)Cc1ccccc1	-118.5
Cc1cn(CCC(=O)Nc2ccc(N3CCOCC3)cc2)c2ccccc12	-128.4
COc1ccc(N2C(=O)c3ccccc3NC2c2ccc(OC)c(COc3ccccn3)c2)cc1 (stereo not drawn)	-76.9
CCc1cc(CNC(=O)CCc2nnc(CCCc3ccccc3)o2)on1	-129
O=S(=O)(c1cccc(-c2nnc(SCc3nc4ccccc4s3)o2)c1)N1CCOCC1	-186.6
COc1ccccc1CN=c1c([N+](=O)[O-])nn(-c2ccc3c(c2)OCCO3)n1O	-132
COc1ccccc1-c1cc2ccccc2[nH]1	-207
COc1ccccc1C(=O)Nc1ccc2ccccc2c1	-87.8
O=c1oc(-c2cccs2)nc2sc3c(c12)CCCCC3	-90
CC(C)(C)c1ccc(N2C(=O)Cc3c2nc(N)c(C#N)c3N)cc1	-109
COc1cccc(C(=O)Nc2ccc(NC(=O)C3CC3)cn2)c1	-157
CC1Cc2ccccc2N1C(=O)CSc1ncc(-c2ccc(F)cc2)n1C (stereo not drawn)	-126
O=C(Nc1cccc2ncccc12)c1cc([N+](=O)[O-])ccc1Cl	-61.9
COc1cc(/C=N/NS(=O)(=O)c2ccc(C)cc2)ccc1OCc1cccc(C(=O)O)c1	n
CCOC(=O)C1=C(N)n2c(s/c(=C/c3ccco3)c2=O)=C(C(=O)OC)C1c1ccco1 (stereo not drawn)	-66
C/C(CC(C)C)=N\NC(=O)Nc1ccccc1	-69
N#C/C(=C\c1ccc(OC(=O)c2ccc(Cl)s2)cc1)c1nc2ccccc2[nH]1	-287.4
O=C(Cc1cccs1)NCc1ccc(Cl)cc1Cl	-155
Cc1cccc(C)c1OCc1cc(C(=O)N2CCN(c3ccc(F)cc3)CC2)no1	-72
Cc1ccc(C2(c3ccc(C)cc3)CC2C(=O)Nc2ccc([N+](=O)[O-])cc2O)cc1 (stereo not drawn)	n
CC(C)C(=O)Nc1nc(-c2ccc([N+](=O)[O-])cc2)cs1	-74
O=C(NC(C(=O)c1ccccc1)n1ccc(=O)[nH]c1=O)c1ccccc1 (stereo not drawn)	-208.2
CC(C)(C)c1ccc(NC(=O)COC(=O)C2(C)CC2(Cl)Cl)cc1 (stereo not drawn)	-138.1
SMILES	aSyn 5UTR act
O=C(NCc1ccc(F)cc1)c1cnn2ccccc12	-87
Cn1cc(Br)c(C(=O)NNC(=O)c2ccc(Cl)cc2)n1	-94.1
COc1cccc(/C=N/NC(=O)c2ccc(-c3ccccc3)cc2)c1O	n
O=C(Nc1ccc(N2CCCC2)cc1)c1cccc(Cl)c1	-137.0
COc1ccc(Nc2oc(COc3ccccc3OC)nc2C#N)cc1	n
Cc1sc(NC(=O)CN2CCCC2)nc1-c1ccc2c(c1)CCN2C(=O)c1cccc(F)c1	-69.4
COc1cccc(N/C=C/C(=O)c2ccc(Br)cc2)c1	-117
CN(C)c1ccc(N=Cc2nc(-c3ccccc3)oc2OC(=O)c2cccc(Cl)c2)cc1	-145.6
Cc1ccc(NC(=O)Cn2nnc3ccccc32)cc1	-176.0
[O-][n+]1onc2c3cc(-c4ccccc4)nnc3ccc21	-100
Cc1ccc2oc(Nc3nc(C)c(C)c(C)n3)nc2c1	-99.4
O=C(Nc1ccc(F)cc1)Oc1ccc[nH]c1=O	-82.4
O=C(CN1C(=O)c2ccccc2S1(=O)=O)c1ccc(O)c(O)c1	n
Cc1ccc(/C=N/N2CCOCC2)s1	-101
Cc1ccc2nc(Cl)c(/C=C/C(=O)c3ccco3)cc2c1	-151
Cc1nc2ccc(-c3nc4ccccc4o3)cc2[nH]1	-73
CCOc1ccc(NC(=O)Nc2ccccc2SC)cc1	-142
CCc1ccc(CCC(=O)Nc2ccccc2C(=O)O)o1	-85
COc1ccc(C(=O)/C(=C/N(C)C)S(=O)(=O)c2ccccc2)cc1	-160.5
COc1ccc(C2=Nc3ccccc3OC2)cc1	-189
CN(C)S(=O)(=O)c1cccc(C(=O)N=C2N=C3C=CC(Cl)=CN3Cc3ccccc32)c1	-105
COc1ccc(-c2csc(-c3cccs3)n2)c(OC)c1	-126
Cc1c(CCOC(=O)CC23CC4CC(CC(C)(C4)C2)C3)sc[n+]1CC(=O)c1ccccc1	-65
CN(C)CCN(C(=O)c1ccc(N2C(=O)CCC2=O)cc1)c1nc2cc3c(cc2s1)OCCO3	-75
